# Test results from PubChem BioAssay (Tox21).
# Values without a mark were called inactive. Inconclusive results are not listed. Entries that show only a call come without a potency. Active and inactive are the calls of the source. Unless noted, calls follow the shape of the dose curve; as a rule, active = well fitted curve in the direction sought with a large enough effect in the repeat runs; inconclusive = weak or mixed curves; inactive = no such curve, though single readings can be large; an effect the other way counts as inactive or inconclusive.
# Experiments:
# [1] = target: Thyrotropin receptor (Homo sapiens) (UniProt P16473); assay: qHTS assay to identify small molecule antagonists of the thyroid stimulating hormone receptor (TSHR) signaling pathway (AID 1259385; calls by dose curve; also: nearly all actives have a fitted effect of over 20% in size)
# Summary of the method: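 TSHR-HEK293 cells were plated and held 18 h at 37C/5% CO2, then given compound plus Ro20-1724 and stimulated with TSH at 1.5 ng/mL final. After 30 min at room temperature, cAMP was detected with cAMP-d2/anti-cAMP-cryptate (1 h) by fluorescence.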
# [2] = qHTS assay to identify small molecule agonists of the estrogen receptor alpha (ER-alpha) signaling pathway in the presence of an antagonist - cell viability counter screen (AID 1259386);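 also: series mostly up to about 92 µM; cells exposed to compounds for 22 h at 37 °C before the viability read; nearly all actives have a fitted effect of over 30% in size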
# Summary of the method: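 Viability counter screen using VM7Luc4E2 (full-length ER-alpha, four ERE-luciferase). The cells were treated with compounds alongside ICI-182,780 10.0nM for 22hr, and live-cell protease fluorescence was quantified with CellTiter-Fluor.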
# [3] = target: Progesterone receptor (Homo sapiens) (UniProt P06401); assay: qHTS assay to identify small molecule agonists of the progesterone receptor (PR) signaling pathway (AID 1346784; calls by dose curve; also: nearly all actives have a fitted effect of over 30% in size)
# Summary of the method: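 Fluorescence from LiveBLAzer B/G FRET substrate cleavage (2 hr, RT) reported PR activation in PR-UAS-bla HEK 293T cells treated 16 hr at 37C/5% CO2 with compounds; medium contained 2% charcoal-stripped FBS.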
# [4] = target: Progesterone receptor (Homo sapiens) (UniProt P06401); assay: qHTS assay to identify small molecule antagonists of the progesterone receptor (PR) signaling pathway (AID 1346795; active = well fitted inhibition curve with a large enough effect in the signal ratio in the repeat runs, not every such curve was filed as active; the % refers to the signal ratio)
# Summary of the method: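 Fluorescence intensity measured 2 hr after adding beta-lactamase FRET substrate to PR-UAS-bla HEK293T cells that had been co-treated 16 hr with compound and 1 nM R5020 (final concentration) in 2% charcoal-stripped FBS.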
# [5] = qHTS assay to identify small molecule antagonists of the progesterone receptor (PR) signaling pathway - cell viability counter screen (AID 1346798); also: series mostly up to about 92 µM; nearly all actives have a fitted effect of over 50% in size
# Summary of the method: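 CellTiter-Glo luminescence; PR-UAS-bla HEK293T, 3,000 cells/well; compound + R5020, 16 hr, 37C/5% CO2; 30 min RT before read.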
# [6] = qHTS assay to identify small molecule agonists of the progesterone receptor (PR) signaling pathway - cell viability counter screen (AID 1346799; calls by dose curve; also: nearly all actives have a fitted effect of over 45% in size)
# Summary of the method: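 In parallel with the beta-lactamase readout, cytotoxicity toward PR-UAS-bla HEK293T cells was measured by CellTiter-Glo luminescence following 16 hr compound incubation in 2% charcoal-stripped FBS medium.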
# [7] = qHTS assay to identify small molecule antagonists of the TGF-beta/Smad signaling pathway - cell viability counter screen (AID 1346824); also: nearly all actives have a fitted effect of over 50% in size
# Summary of the method: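 SBE-bla HEK 293T cells were plated overnight at 37 C, then given compounds in DMSO plus TGF-beta1 (added as 0.25 ng/mL solution) for 5 hr. After the bla read, CellTiter-Glo was added to the same wells and luminescence read after 30 min at room temperature.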
# [8] = qHTS assay to identify small molecule agonists of the TGF-beta/Smad signaling pathway - cell viability counter screen (AID 1346829); also: top concentration of the series differs between compounds; nearly all actives have a fitted effect of over 45% in size
# Summary of the method: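 Here the cytotoxicity of library compounds is measured in SBE-bla HEK 293T cells treated for 5 hr, using CellTiter-Glo added to wells already read for the beta-lactamase reporter.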
# [9] = qHTS assay to identify small molecule agonists of the TGF-beta/Smad signaling pathway (AID 1346859; active = well fitted activation curve with a large enough effect in the signal ratio in the repeat runs, not every such curve was filed as active; the % refers to the signal ratio; also: series mostly up to about 77 µM)
# Summary of the method: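 After overnight seeding, SBE-bla HEK 293T cells are dosed with compounds in DMSO and kept 5 hr at 37 C, 5% CO2. LiveBLAzer-type FRET substrate is then applied for 2 hr at room temperature.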
# [10] = target: Thyrotropin-releasing hormone receptor (Homo sapiens) (UniProt P34981); assay: qHTS assay to identify small molecule antagonists of the thyrotropin-releasing hormone receptor (TRHR) signaling pathway (AID 1346877; active = well fitted inhibition curve with a large enough effect in the repeat runs, not every such curve was filed as active; also: series mostly up to about 51 µM)
# Summary of the method: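 Following an 18 h incubation at 37 °C and a 2 h calcium dye load, TRHR-HEK293 cells were exposed to compound (5 min, room temperature) and challenged with TRH, 1 nM final.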
# [11] = target: Thyrotropin-releasing hormone receptor (Homo sapiens) (UniProt P34981); assay: qHTS assay to identify small molecule agonists of the thyrotropin-releasing hormone receptor (TRHR) signaling pathway (AID 1346891; calls by dose curve;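 also: HEK293 cells expressing TRHR with calcium dye readout; series mostly up to about 58 µM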)
# Summary of the method: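 Compounds were tested as agonists at 15 concentrations, in triplicate, on TRHR-Hek293 cells; calcium-sensitive dye fluorescence was recorded for 3 min following addition.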
# [12] = Human pregnane X receptor (PXR) small molecule agonists, qHTS cell viability counter screen (AID 1346977); also: nearly all actives have a fitted effect of over 50% in size
# Summary of the method: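 Viability counter screen: CellTiter-Fluor signal in PXR-Luc HepG2 cells, 24hr compound exposure, 37C, 5% CO2.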
# [13] = Caspase-3/7 induction in HepG2 cells by small molecules, qHTS assay (AID 1346978); also: nearly all actives have a fitted effect of over 15% in size
# Summary of the method: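 Wild-type HepG2 cells (2,000/well) were settled 5 h at 37 C, 5% CO2, then exposed to compounds in DMSO for 17 h. Caspase-3/7 activity was read by luminescence 30 min after adding Caspase-Glo 3/7 reagent at room temperature.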
# [14] = Caspase-3/7 induction in CHO-K1 cells by small molecules, qHTS cell viability counter screen (AID 1346979); also: nearly all actives have a fitted effect of over 35% in size
# Summary of the method: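 Viability readout by fluorescence (CellTiter-Fluor) on wild-type CHO-K1 cells exposed for 16hr at 37C and 5% CO2 to compounds delivered in DMSO; reagent incubated 1hr before reading.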
# [15] = Caspase-3/7 induction in CHO-K1 cells by small molecules, qHTS assay (AID 1346980); also: nearly all actives have a fitted effect of over 15% in size
# Summary of the method: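 Wild-type cells were seeded at 1,500 per well and settled 5 hr at 37 C, 5% CO2, then exposed to DMSO-dissolved compounds for 17 hr. Caspase-Glo 3/7 reagent was added, and luminescence was read after 30min at room temperature.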
# [16] = Caspase-3/7 induction in HepG2 cells by small molecules, qHTS cell viability counter screen (AID 1346981); also: series mostly up to about 92 µM; nearly all actives have a fitted effect of over 30% in size
# Summary of the method: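 Viability determined by CellTiter-Fluor fluorescence in HepG2 wells also used for the luminescent Caspase-Glo 3/7 read. Compounds were present for 16 hr at 37 C, 5% CO2 before reagent addition.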
# [17] = target: Nuclear receptor subfamily 1 group I member 2 (Homo sapiens) (UniProt O75469); assay: Human pregnane X receptor (PXR) small molecule agonists, qHTS assay (AID 1346982); also: nearly all actives have a fitted effect of over 35% in size; also: potency is read from the fitted curve at half-maximal effect
# Summary of the method: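 Compound-induced hPXR transactivation of a CYP3A4 luciferase reporter was scored in HepG2 PXR-Luc cells over 24 hr at 37 C, 5% CO2, by luminescence.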
# [18] = target: Cytochrome P450 2D6 (Homo sapiens) (UniProt P10635); assay: Cytochrome P450 Family 2 Subfamily D Member 6 (CYP2D6) small molecule antagonists: luciferase reporter qHTS assay (AID 1671196); also: series mostly up to about 120 µM; nearly all actives have a fitted effect of over 50% in size
# Summary of the method: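 Each well received CYP2D6 with its proluciferin substrate and chemical, sat 10 min, then got NADPH regeneration solution for 1 h at room temperature. Luminescence in RLU served as the activity measure.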
# [19] = target: Nuclear receptor subfamily 1 group I member 2 (Rattus norvegicus) (UniProt Q9R1A7); assay: Rat pregnane X receptor (rPXR) activation by small molecules, qHTS assay (AID 1346983); conditions: rPXR luciferase reporter cells, One-Glo luminescence, 24 h; max activation: active compounds read high; also: nearly all actives have a fitted effect of over 20% in size
# Summary of the method: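 Cell-based rPXR luciferase reporter assay, 2,000 cells per well, rested 5hr at 37 C before compound addition in DMSO, then 24 hr at 37 C. One-Glo reagent was added and luminescence read after 30 min at room temperature.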
# [20] = target: Nuclear receptor subfamily 1 group I member 2 (Homo sapiens) (UniProt O75469); assay: CYP3A4 induction through human pregnane X receptor (PXR) by small molecules, qHTS assay (AID 1346984); also: nearly all actives have a fitted effect of over 40% in size
# Summary of the method: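 Readings come from a luciferase reporter: DPX-2 cells, which are HepG2 cotransfected with PXR and a CYP3A4-promoter construct, were exposed to test compounds for 24 h at 37C before One-Glo detection.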
# Chain of Thyrotropin-releasing hormone receptor (Homo sapiens) (P34981 whole entry, looked up): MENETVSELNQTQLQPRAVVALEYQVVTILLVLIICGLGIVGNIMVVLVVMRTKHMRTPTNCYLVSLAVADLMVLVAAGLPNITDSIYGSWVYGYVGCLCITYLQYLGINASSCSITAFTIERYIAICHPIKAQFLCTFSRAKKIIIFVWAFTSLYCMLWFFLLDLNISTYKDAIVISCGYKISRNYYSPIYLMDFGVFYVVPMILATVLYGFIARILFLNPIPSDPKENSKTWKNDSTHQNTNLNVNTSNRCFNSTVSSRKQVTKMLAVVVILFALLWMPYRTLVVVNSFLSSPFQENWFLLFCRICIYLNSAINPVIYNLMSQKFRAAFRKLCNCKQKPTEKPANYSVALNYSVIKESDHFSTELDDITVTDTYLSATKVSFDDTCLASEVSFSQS
# Chain of Progesterone receptor (Homo sapiens) (P06401 whole entry, looked up): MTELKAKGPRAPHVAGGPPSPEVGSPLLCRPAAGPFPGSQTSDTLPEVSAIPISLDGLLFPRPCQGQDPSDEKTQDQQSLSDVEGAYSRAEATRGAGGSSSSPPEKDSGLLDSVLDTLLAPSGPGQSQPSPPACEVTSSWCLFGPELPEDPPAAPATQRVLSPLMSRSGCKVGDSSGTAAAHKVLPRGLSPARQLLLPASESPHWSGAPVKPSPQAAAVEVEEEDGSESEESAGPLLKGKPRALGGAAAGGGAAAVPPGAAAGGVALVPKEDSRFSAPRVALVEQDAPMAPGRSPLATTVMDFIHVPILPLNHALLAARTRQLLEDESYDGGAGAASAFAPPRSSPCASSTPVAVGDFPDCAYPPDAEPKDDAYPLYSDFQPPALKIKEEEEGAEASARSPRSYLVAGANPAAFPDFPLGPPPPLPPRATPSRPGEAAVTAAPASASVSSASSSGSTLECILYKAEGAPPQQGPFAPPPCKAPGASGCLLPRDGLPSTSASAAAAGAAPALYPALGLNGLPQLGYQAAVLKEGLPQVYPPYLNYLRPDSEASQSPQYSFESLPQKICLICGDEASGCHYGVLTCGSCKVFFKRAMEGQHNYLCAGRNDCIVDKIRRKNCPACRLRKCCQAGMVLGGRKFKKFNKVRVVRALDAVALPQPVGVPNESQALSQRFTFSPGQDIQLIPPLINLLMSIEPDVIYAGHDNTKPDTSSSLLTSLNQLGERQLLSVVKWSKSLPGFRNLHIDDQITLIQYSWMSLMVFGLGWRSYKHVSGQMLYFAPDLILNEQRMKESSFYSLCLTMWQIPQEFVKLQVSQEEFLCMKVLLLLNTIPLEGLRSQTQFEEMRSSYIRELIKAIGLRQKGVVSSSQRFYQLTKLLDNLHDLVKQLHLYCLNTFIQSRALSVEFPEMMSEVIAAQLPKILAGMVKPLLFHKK
# Chain of Thyrotropin receptor (Homo sapiens) (P16473 whole entry, looked up): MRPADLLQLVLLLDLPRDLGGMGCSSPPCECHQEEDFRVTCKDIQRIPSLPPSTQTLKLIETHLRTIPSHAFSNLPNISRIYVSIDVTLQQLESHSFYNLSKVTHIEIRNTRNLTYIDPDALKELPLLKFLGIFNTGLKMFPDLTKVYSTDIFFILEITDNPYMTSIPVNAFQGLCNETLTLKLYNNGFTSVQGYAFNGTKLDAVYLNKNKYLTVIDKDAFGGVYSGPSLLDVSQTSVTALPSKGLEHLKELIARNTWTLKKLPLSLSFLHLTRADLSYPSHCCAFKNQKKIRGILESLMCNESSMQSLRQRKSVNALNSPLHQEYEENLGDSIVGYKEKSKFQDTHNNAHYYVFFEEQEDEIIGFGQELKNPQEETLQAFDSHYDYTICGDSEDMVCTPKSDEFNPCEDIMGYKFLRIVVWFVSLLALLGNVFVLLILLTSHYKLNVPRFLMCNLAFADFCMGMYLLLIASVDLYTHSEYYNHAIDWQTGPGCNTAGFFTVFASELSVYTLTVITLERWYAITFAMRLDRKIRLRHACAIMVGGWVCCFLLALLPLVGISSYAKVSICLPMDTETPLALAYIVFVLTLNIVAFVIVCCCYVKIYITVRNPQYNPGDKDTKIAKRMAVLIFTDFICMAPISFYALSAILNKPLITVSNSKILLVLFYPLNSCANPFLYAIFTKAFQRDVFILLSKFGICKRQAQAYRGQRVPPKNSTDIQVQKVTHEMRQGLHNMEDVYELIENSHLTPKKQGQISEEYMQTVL
# Chain of Cytochrome P450 2D6 (Homo sapiens) (P10635 whole entry, looked up): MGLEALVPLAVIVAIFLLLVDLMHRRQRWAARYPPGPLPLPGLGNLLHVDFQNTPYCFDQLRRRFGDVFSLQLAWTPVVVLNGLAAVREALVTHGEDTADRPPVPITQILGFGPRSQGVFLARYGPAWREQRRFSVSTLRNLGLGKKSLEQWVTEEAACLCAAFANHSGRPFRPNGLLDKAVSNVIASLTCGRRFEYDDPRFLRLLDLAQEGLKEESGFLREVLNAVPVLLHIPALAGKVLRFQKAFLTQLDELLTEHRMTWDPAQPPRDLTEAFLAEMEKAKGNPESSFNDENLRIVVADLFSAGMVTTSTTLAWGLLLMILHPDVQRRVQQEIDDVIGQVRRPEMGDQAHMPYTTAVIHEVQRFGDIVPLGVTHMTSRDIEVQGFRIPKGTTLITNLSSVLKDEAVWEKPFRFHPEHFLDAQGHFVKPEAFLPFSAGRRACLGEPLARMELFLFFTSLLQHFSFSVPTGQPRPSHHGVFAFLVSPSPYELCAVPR
# Chain of Nuclear receptor subfamily 1 group I member 2 (Rattus norvegicus) (Q9R1A7 whole entry, looked up): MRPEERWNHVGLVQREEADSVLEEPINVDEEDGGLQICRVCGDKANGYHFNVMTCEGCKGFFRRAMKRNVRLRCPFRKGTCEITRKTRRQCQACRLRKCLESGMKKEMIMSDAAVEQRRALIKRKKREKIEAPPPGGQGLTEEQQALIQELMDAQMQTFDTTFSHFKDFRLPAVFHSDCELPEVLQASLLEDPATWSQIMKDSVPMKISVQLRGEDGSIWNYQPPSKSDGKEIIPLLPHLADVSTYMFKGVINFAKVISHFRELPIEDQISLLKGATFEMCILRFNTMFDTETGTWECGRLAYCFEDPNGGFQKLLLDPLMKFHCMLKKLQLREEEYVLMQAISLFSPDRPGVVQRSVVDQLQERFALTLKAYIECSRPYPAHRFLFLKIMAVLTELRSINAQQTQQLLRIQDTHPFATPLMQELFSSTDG
# Chain of Nuclear receptor subfamily 1 group I member 2 (Homo sapiens) (O75469 whole entry, looked up): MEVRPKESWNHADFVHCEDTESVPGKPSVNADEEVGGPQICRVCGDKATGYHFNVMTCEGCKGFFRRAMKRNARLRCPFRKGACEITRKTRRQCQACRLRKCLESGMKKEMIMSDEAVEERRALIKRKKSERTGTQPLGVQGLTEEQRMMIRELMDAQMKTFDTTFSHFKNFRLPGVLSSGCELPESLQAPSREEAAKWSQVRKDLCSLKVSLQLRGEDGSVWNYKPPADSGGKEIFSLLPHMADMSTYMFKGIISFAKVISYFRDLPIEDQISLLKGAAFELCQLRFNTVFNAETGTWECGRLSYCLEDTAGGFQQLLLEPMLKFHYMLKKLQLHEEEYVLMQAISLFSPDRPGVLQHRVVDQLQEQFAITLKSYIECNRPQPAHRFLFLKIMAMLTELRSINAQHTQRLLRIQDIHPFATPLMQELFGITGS
compound,measurement,setting,value
O=CNNC=O,Potency,[1],inactive
same,Potency,[2],inactive
same,Potency,[3],inactive
same,Potency,[4],inactive
same,Potency,[5],inactive
same,Potency,[6],inactive
same,outcome,[7],inactive
same,Potency,[8],inactive
same,Potency,[9],inactive
same,outcome,[10],inactive
same,outcome,[11],inactive
same,Potency,[12],inactive
same,Potency,[13],inactive
same,Potency,[14],inactive
same,outcome,[15],inactive
same,Potency,[16],inactive
same,Potency,[17],inactive
same,Potency,[18],inactive
CC1=CC[C@@H]2C[C@H]1C2(C)C,"activity change, negative = inhibition",[1],8.95% [at 19 µM]
same,"activity change, negative = cytotoxicity",[2],3.72% [at 19 µM]
same,activation,[3],3.56% [at 19 µM]
same,"activity change, negative = inhibition",[4],6.78% [at 18.9 µM]
same,"activity change, negative = cytotoxicity",[5],0.83% [at 18.9 µM]
same,"activity change, negative = cytotoxicity",[6],-14.1% [at 19 µM]
same,"viability change, negative = cytotoxic",[7],2.23% [at 15.8 µM]
same,"activity change, negative = cytotoxicity",[8],7.86% [at 15.8 µM]
same,activation,[9],0.129% [at 15.8 µM]
same,"activity, negative = inhibition",[10],3.09% [at 10.5 µM]
same,activation,[11],-0.516% [at 11.8 µM]
same,caspase activation,[13],-0.809% [at 19 µM]
same,"activity change, negative = cytotoxicity",[14],-0.814% [at 19 µM]
same,caspase-3/7 activation,[15],0.0875% [at 19 µM]
same,"activity change, negative = cytotoxicity",[16],-0.185% [at 19 µM]
same,"activity change, negative = inhibition",[18],-8.83% [at 23.6 µM]
CC/C=C\C/C=C\C/C=C\CCCCCCCC(=O)OCC,Potency,[1],inactive
same,Potency,[2],inactive
same,Potency,[3],inactive
same,Potency,[4],inactive
same,Potency,[5],inactive
same,Potency,[6],inactive
same,outcome,[7],inactive
same,Potency,[9],inactive
same,outcome,[10],inactive
same,outcome,[11],inactive
same,Potency,[12],inactive
same,Potency,[13],inactive
same,Potency,[16],inactive
CC(=O)N[C@@H](Cc1ccc(O)cc1)C(=O)O,Potency,[1],inactive
same,Potency,[2],inactive
same,Potency,[3],inactive
same,Potency,[4],inactive
same,Potency,[5],inactive
same,Potency,[6],inactive
same,outcome,[7],inactive
same,Potency,[8],inactive
same,Potency,[9],inactive
same,Potency,[12],inactive
same,Potency,[13],inactive
same,outcome,[15],inactive
same,Potency,[16],inactive
same,Potency,[17],inactive
same,max activation,[19],-1.6%
same,Potency,[20],inactive
same,Potency,[18],inactive
CCN(CC)C(=O)N1CCN(C)CC1,Potency,[1],inactive
same,Potency,[2],inactive
same,Potency,[3],inactive
same,Potency,[4],inactive
same,Potency,[5],inactive
same,Potency,[6],inactive
same,outcome,[7],inactive
same,Potency,[8],inactive
same,Potency,[9],inactive
same,Potency,[13],inactive
same,Potency,[14],inactive
same,outcome,[15],inactive
same,Potency,[16],inactive
same,Potency,[17],inactive
same,max activation,[19],-2.03%
same,Potency,[20],inactive
same,Potency,[18],inactive
CC[C@@H](CO)NCCN[C@@H](CC)CO,Potency,[1],inactive
same,Potency,[2],inactive
same,Potency,[3],inactive
same,Potency,[4],inactive
same,Potency,[5],inactive
same,Potency,[6],inactive
same,outcome,[7],inactive
same,Potency,[8],inactive
same,Potency,[9],inactive
same,Potency,[12],inactive
same,Potency,[13],inactive
same,Potency,[14],inactive
same,outcome,[15],inactive
same,Potency,[16],inactive
same,Potency,[17],inactive
same,max activation,[19],2.2%
same,Potency,[20],inactive
same,Potency,[18],inactive
CCO[Si](C)(CCCOCC1CO1)OCC (centres undefined),Potency,[1],inactive
same,Potency,[2],inactive
same,Potency,[3],inactive
same,Potency,[4],inactive
same,Potency,[5],inactive
same,Potency,[6],inactive
same,outcome,[7],inactive
same,Potency,[8],inactive
same,Potency,[9],inactive
same,Potency,[13],inactive
same,Potency,[14],inactive
same,outcome,[15],inactive
same,Potency,[16],inactive
same,Potency,[17],inactive
same,Potency,[18],inactive
CNCc1ccc(NC(=O)c2c[nH]c3c2C(=O)CCC3)cc1,Potency,[1],inactive
same,Potency,[2],inactive
same,Potency,[3],inactive
same,Potency,[4],inactive
same,Potency,[5],inactive
same,outcome,[7],inactive
same,Potency,[8],inactive
same,Potency,[9],inactive
same,outcome,[10],inactive
same,outcome,[11],inactive
same,Potency,[13],inactive
same,outcome,[15],inactive
same,Potency,[16],inactive
same,Potency,[17],1090 nM (active)
same,Potency,[18],inactive
